Bioassay records: PubChem, National Center for Advancing Translational Sciences (NCATS)
TGFb inhibitor: blocks TGF-b signaling. HepG2 CAGA-GFP TGF-b/SMAD3 reporter, GFP fluorescence, 18 h; TGF-beta stimulated, 500 pg/mL final. Potency, µM (highest dose often 46.1 µM), inactives show at the top dose activity, negative = inhibition, usual class: inhibitors. hit rate 1.2% among 410,000. AID 588855; note: % is set by controls: 0 for no effect and ±100 for the full control effect; nearly all actives have a fitted effect of over 65% in size
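Inhibition of TGF-beta-driven CAGA-GFP reporter expression in HEPG2 cells is measured by cellular GFP fluorescence after 18 h stimulation with 500 pg/mL recombinant TGF-beta in 1% FBS medium at 37 degrees C.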
A549 tox: kills or reduces viability of A549 cells in Nrf2 counter-screen; A549 ARE-Fluc cells, CellTiter-Fluor viability, 18-24 h; Potency, µM (titrated, usually from 46 µM), for the others: top-dose activity change, negative = cytotoxicity, actives largely listed as inhibitors; hit rate 0.16% among 390,000; note: % is set by controls: 0 for no effect and ±100 for the full control effect
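Cytotoxicity counterscreen: CellTiter-Fluor fluorescence was measured in A549 ARE_Fluc cells after 18-24 h of compound exposure in a concentration series. The subsequent BugLite luminescent read reports ARE-luciferase activity.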
Nrf2 inh: blocks Nrf2 signaling; Potency, µM (series often up to 46 µM), without a hit: at the highest dose activity change, negative = inhibition, hits mostly inhibitors; hit rate 2.1% among 360,000; A549 ARE-Fluc reporter, luciferase luminescence, 18-24 h; note: % is set by controls: 0 for no effect and ±100 for the full control effect; nearly all actives have a fitted effect of over 60% in size
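A549 ARE_Fluc cells (5000/well, 5% FBS OPTI-MEM) pre-incubated 2 h, then treated with compounds 18-24 h at 37C/5% CO2 in concentration-response. CellTiter-Fluor viability read first; BugLite luciferase luminescence after 15 min at room temperature gives Nrf2 activity.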
ATXN2 expr inh: inhibitors of ATXN2 expression; HEK-293 ATXN2-luciferase reporter, luminescence, 24 h; hit rate 0.72% among 360,000; AID 1745845; Potency, µM (series often up to 57 µM), without a hit: at the top dose activity change, negative = inhibition, actives largely listed as inhibitors; note: % is set by controls: 0 for no effect and ±100 for the full control effect; nearly all actives have a fitted effect of over 55% in size
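qHTS (up to 57 uM final) was run with 24 h compound exposure of reporter cells at 37 °C. Each well was multiplexed: SteadyGlo luminescence measured ATXN2-luciferase expression after a fluorogenic Gly-Phe-AFC viability readout (25 uM final).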
S2 tox: reduces viability in counter-screen for ATXN expression inhibitors; hit rate 0.49% among 400,000; AID 651635; S2 cells (HEK-293 line with an ATXN2-luciferase reporter) viability, CellTiter-Fluor protease fluorescence, 24 h; Potency, µM (highest dose often 56.7 µM), actives largely listed as cytotoxic; note: nearly all actives have a fitted effect of over 40% in size
HepG2 viability: HepG2 cytotoxicity, counter-screen for TGF-b inhibitors | HepG2 CAGA-GFP viability, ATP luminescence, 18 h | Potency, µM (doses to about 46.1 µM), inactives show at the top dose activity change, negative = cytotoxicity, actives largely listed as cytotoxic | hit rate 0.76% among 410,000
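HepG2 CAGA-GFP cells (1000/well, DMEM with 1% FBS) received compound, then TGF-beta at 500 pg/mL final, and were incubated 18 hours at 37 degrees C. Viability was read by CellTiter-Glo luminescence. Media-only wells were set as complete cell-killing and DMSO as no toxicity.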
* hit, by the source's call; i = inactive; ? = inconclusive; nt = no result shown. Only some compounds are listed: those with a hit (about 3.8% of all), similar ones and a draw of the others. Calls come from the whole dose curve; as a rule, active = well fitted curve in the direction sought with a large enough effect; inconclusive = small, poorly fitted or top-dose-only effect, or another doubt; inactive = no such curve, though single readings can be large; an effect the other way counts as inactive or inconclusive. Potency is the fitted concentration of half-maximal effect.

SMILES | TGFb inhibitor | A549 tox | Nrf2 inh | ATXN2 expr inh | S2 tox | HepG2 viability
NS(=O)(=O)c1ccc(S(=O)(=O)N2CCN(c3nc(-c4ccccc4)nc4ccccc34)CC2)cc1 | nt | -11.6% | 23.1µM* | nt | nt | nt
Cc1cc(C)n(Cc2ccc(C(=O)Nc3cccc(Br)c3)o2)n1 | 8.9% | ? | 23.1µM* | 12.4% | i | -20.2%
CC1Cc2cc(/C=C3/SC(=S)NC3=O)ccc2O1 (stereo not given) | 21.6% | 13µM* | ? | 0.6% | ? | -5.0%
CCOc1ccc(CN(C)C(=O)CNC(=O)c2ccccc2)cc1 | 2.3% | 1.2% | -25.6% | 1.5% | i | -6.8%
Cc1ccc(-c2nnc(NC3CCCCC3)c3ccccc23)cc1S(=O)(=O)N1CCN(C)CC1 | -3.0% | ? | 23.1µM* | ? | nt | -31.9%
Cc1ccccc1N1CC(c2nc3ccccc3n2Cc2ccc(Br)cc2)CC1=O (stereo not given) | ? | 2.2% | -13.4% | ? | ? | -101.7%
Cc1nc(C)c(-c2ccc(SCC(=O)Nc3cccc(F)c3)nn2)s1 | ? | ? | 14.6µM* | 2.7% | i | 0.0%
C/C(=N\NC(=O)c1cc(-c2cccnc2)nc2ccccc12)c1ccc(O)cc1O | -8.6% | ? | 14.6µM* | 3.98µM* | ? | -20.1%
Cc1ccc(CCNC(=O)c2sc3ncccc3c2-n2c(C)ccc2C)cc1 | 11.2µM* | -3.0% | nt | ? | ? | -33.6%
CC(NC(=S)NCc1ccc(F)cc1)C12CC3CC(CC(C3)C1)C2 (stereo not given) | ? | -5.8% | ? | 14.1µM* | i | -10.9%
Cc1ccc[n+](Cc2ccc([N+](=O)[O-])cc2)c1 | 20.8% | 2.3% | ? | -13.5% | i | -0.8%
COc1ccc(OCCN2CCC(C(=O)NC(c3ccc(F)cc3)c3ncccc3C)CC2)cc1 (stereo not given) | -5.1% | nt | nt | -5.5% | i | -17.4%
COc1cnc(-c2ccccn2)nc1Sc1ccccc1 | -18.8% | -2.6% | 2.2% | -19.6% | i | -8.8%
COc1ccc(C)cc1-n1nnnc1SCc1cc(=O)n2cc(C)ccc2n1 | -4.2% | -21.3% | 13µM* | -16.0% | i | -10.3%
Cc1cccc2c1-c1sc(C(=O)NCCCN3CCN(c4ccccc4F)CC3)cc1CO2 | 3.8% | -29.3% | ? | -37.3% | i | -42.7%
C=Cc1ccc(CSc2nc(-c3ccccc3Cl)nc3c2Cc2c(CO)cnc(C)c2O3)cc1 | 14.4% | 5.1% | -7.1% | -4.7% | ? | 3.8%
CC1CCN(c2ccc3c(c2)S(=O)(=O)c2cccc(C(=O)NC4CC4)c2C3=O)CC1 | 3.5% | -4.4% | 12.2% | 16.5% | i | -20.8%
Cc1ccc(-c2nc3ccc(Cl)cn3c2Cc2ccccc2C(F)(F)F)cc1 | ? | nt | nt | 56.7% | i | -2.5%
Cn1c(=O)c(=O)n(C)c2cc(S(=O)(=O)N3CCCC3C(=O)NCc3cccs3)ccc21 (stereo not given) | -6.5% | 0.3% | 14.4% | 28.7% | i | 9.4%
Fc1ccc(-c2nc(-c3cccs3)[nH]c2-c2ccc(F)cc2)cc1 | 14.1µM* | -21.4% | ? | -4.4% | ? | -38.9%
COc1ccc(C(=O)CC2(O)C(=O)N(CCc3ccccc3)c3ccc(Br)cc32)cc1OC (stereo not given) | ? | ? | 23.1µM* | ? | ? | -13.9%
O=S(=O)(c1ccc(SCCOc2ccc(Cl)cc2)nc1)N1CCCC1 | 10.7% | -6.6% | 18.4µM* | ? | i | 7.9%
CCC1CN(C(=O)N2CCC(C(=O)NCCc3ccc(OC)cc3OC)CC2)c2cc(C)ccc2O1 (stereo not given) | ? | 7.4% | -16.1% | nt | nt | -22.1%
Cc1ccc2nc(SC(C)C(=O)Nc3cccc([N+](=O)[O-])c3)[nH]c2c1 (stereo not given) | ? | -14.9% | 20.6µM* | -25.0% | i | -41.3%
Oc1ccc(CNc2ccccc2)c2cccnc12 | ? | -13.5% | 5.17µM* | -35.5% | i | -51.5%
SMILES | TGFb inhibitor | A549 tox | Nrf2 inh | ATXN2 expr inh | S2 tox | HepG2 viability
CCN(CC)c1ccc(/C=N/Nc2nc3ccccc3[nH]2)cc1 | 3.5% | ? | ? | nt | 5.62µM* | -2.2%
O=C1C(Cl)=C(N2CCCCCC2)C(=O)N1c1ccccc1Cl | 2.7% | -8.6% | 3.9% | 6.9% | i | 6.0%
Cc1ccc(C(=O)N(CCCN(C)C)c2nc3ccc(Cl)cc3s2)cc1C | ? | -4.3% | -13.2% | ? | ? | 22.4µM*
COC(=O)c1c(C)oc2ccc(N(C(=O)c3ccncc3)S(=O)(=O)c3ccc4ccccc4c3)cc12 | ? | -23.0% | 23.1µM* | -24.6% | ? | -19.4%
CCCCNc1ccc(C(F)(F)F)cc1S(=O)(=O)NCCc1ccc(F)cc1 | ? | -13.7% | ? | 0.0% | ? | 5.01µM*
CC(C)Cc1ccc(CN2CCCC(NC(=O)c3ccnn3C)C2)cc1 (stereo not given) | ? | -18.9% | 13µM* | -23.0% | ? | 7.4%
CC1CCCC(NC(=O)CCNS(=O)(=O)c2ccc(Br)cc2)C1C (stereo not given) | -29.7% | ? | 14.6µM* | 0.7% | i | -24.8%
CCOC(=O)c1cc(-c2ccccc2)n(CCCC(=O)Nc2ccc(C)c(Cl)c2)c1C | 11.2µM* | -13.9% | nt | nt | nt | -28.2%
CCOC(=O)c1nc(C)nc(Sc2n[nH]c(-c3cc(C(F)(F)F)cc(C(F)(F)F)c3)n2)c1C | ? | 3.6% | -0.8% | -37.9% | ? | -87.5%
Cc1nn2c(NCCN3CCOCC3)c3c(nc2c1-c1ccccc1)CCCC3 | 4.6% | -3.7% | -26.4% | ? | i | -46.7%
CC(C)C[C@@H](CN1CCCC1CN1C(=S)NC[C@@H]1Cc1ccccc1)N1C[C@H](Cc2ccc(O)cc2)N(CCc2ccccc2)C1=S (stereo not given in full) | nt | nt | nt | -34.8% | ? | nt
Cc1cccc(C(=O)NNC(=O)c2c(-c3ccccc3Cl)noc2C)c1O | 22.5% | 1.9% | -2.7% | ? | i | -2.5%
Cc1ccccc1[C@@]1(C)ON(c2ccccc2C(F)(F)F)C1=O | ? | -0.5% | 9.7% | ? | ? | 0.8%
O=C(CCc1ccccc1)NC(NC(=S)Nc1cccc(Cl)c1)C(Cl)(Cl)Cl (stereo not given) | ? | -1.2% | ? | -22.3% | i | -23.1%
COc1ccc(CCNC(=O)C(=O)NCC(c2cccs2)S(=O)(=O)c2cccs2)cc1 (stereo not given) | 1.3% | -11.2% | nt | -16.8% | i | -27.4%
CCN(CC)C(=O)[C@H]1CC(CC(=O)NCC23CC4CC(CC(C4)C2)C3)C(=O)N2CCc3c([nH]c4ccc(OC)cc34)[C@]12C (stereo not given in full) | ? | -7.4% | 23.1µM* | -3.5% | ? | 2.0%
CCN(CC)CCNC(=O)c1cc(-c2cccnc2)nc2ccc(S(=O)(=O)N3CCC(C)CC3)cc12 | -1.2% | 23.1µM* | ? | nt | i | -8.3%
O=S(=O)(Nc1cccc2ccccc12)c1cccc2ccccc12 | ? | -24.1% | 18.4µM* | nt | nt | -28.0%
NS(=O)(=O)c1ccc(CCNCc2cc(Cl)ccc2OCc2ccccc2)cc1 | 11.2µM* | ? | ? | -34.8% | i | -69.2%
